The values below come from PubChem BioAssay.

One test concerns Human papillomavirus type 1a E7 protein (residues 1-88). In words: HPV1a E7 small-molecule binders, primary screen, biochemical, small-molecule microarray, residues 1-88, 635 nm (AID 1129). The settings on record: small-molecule microarray binding, fluorescence 635 nm; higher = more signal.
Consider `CO[C@H]1COC(=O)CC=C[C@@H](C)COC(=O)[C@@H](C)NC(=O)CC=C[C@@H]1C`, for which the composite z-score was -1.53.
Compound `C=C[C@H](OC)[C@@H](OC(=O)Nc1ccc(SC)cc1)c1ccc(O)c(F)c1` registered a composite z-score of 0.0378.
Take `[N-]=[N+]=NCc1ccccc1C[C@@]1(C(=O)N2CCOCC2)N=C(c2ccc(OCCCO)cc2)O[C@@H]1c1ccccc1N=[N+]=[N-]`: the composite z-score was found to be 1.22.
Still for that read-out and setting: to `[N-]=[N+]=NCc1ccccc1C[C@@]1(C(=O)O)N=C(c2ccc(OCCCO)cc2)O[C@@H]1c1ccccc1N=[N+]=[N-]` belongs 1.22.
Turning to `CSCC[C@@H]1NC(=O)CC=C[C@@H](C)COC(=O)[C@H](CCSC)NC(=O)CC=C[C@@H](C)COC1=O`, the composite z-score is -0.111.
In turn, `C=C(COC)/C(=C/C[C@@H](OC(C)=O)c1cccc(OCCO)c1)c1cc(C(=O)OC)ccc1OC` came in with a composite z-score of 0.0995.
The compound `CCOC(=O)C[C@H]1[C@H](OC(=O)c2cc3ccccc3oc2=O)[C@@H](NC(=O)C2CCCCC2)c2cc(OCCCO)ccc2N1C(=O)c1ccc2ccccc2n1` showed a composite z-score of 0.791.
Still for that read-out and setting: to `C=C(COC)C(=O)CC[C@H](OC(=O)c1ccccc1-c1ccccc1C(=O)O)c1cccc(OCCO)c1` belongs 1.27; to `C=CC[C@]1(C(=O)OC)N=C(c2ccc(OCCCO)cc2)O[C@H]1c1ccccc1CN=[N+]=[N-]`, 0.731.

For a further test, the target named is Focal adhesion kinase 1 (Homo sapiens) (UniProt Q05397). Description: small-molecule microarray binders of FAK, primary screen, biochemical, 635/667 nm fluorescence, BSA, DTT (AID 1130).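 Note: composite of spot emission at 667 nm and signal to noise over triplicate slides.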 The settings on record: PTK2 binding, 635 nm fluorescence, higher = more signal.
Sequence of Focal adhesion kinase 1 (Homo sapiens) (Q05397 whole entry, looked up): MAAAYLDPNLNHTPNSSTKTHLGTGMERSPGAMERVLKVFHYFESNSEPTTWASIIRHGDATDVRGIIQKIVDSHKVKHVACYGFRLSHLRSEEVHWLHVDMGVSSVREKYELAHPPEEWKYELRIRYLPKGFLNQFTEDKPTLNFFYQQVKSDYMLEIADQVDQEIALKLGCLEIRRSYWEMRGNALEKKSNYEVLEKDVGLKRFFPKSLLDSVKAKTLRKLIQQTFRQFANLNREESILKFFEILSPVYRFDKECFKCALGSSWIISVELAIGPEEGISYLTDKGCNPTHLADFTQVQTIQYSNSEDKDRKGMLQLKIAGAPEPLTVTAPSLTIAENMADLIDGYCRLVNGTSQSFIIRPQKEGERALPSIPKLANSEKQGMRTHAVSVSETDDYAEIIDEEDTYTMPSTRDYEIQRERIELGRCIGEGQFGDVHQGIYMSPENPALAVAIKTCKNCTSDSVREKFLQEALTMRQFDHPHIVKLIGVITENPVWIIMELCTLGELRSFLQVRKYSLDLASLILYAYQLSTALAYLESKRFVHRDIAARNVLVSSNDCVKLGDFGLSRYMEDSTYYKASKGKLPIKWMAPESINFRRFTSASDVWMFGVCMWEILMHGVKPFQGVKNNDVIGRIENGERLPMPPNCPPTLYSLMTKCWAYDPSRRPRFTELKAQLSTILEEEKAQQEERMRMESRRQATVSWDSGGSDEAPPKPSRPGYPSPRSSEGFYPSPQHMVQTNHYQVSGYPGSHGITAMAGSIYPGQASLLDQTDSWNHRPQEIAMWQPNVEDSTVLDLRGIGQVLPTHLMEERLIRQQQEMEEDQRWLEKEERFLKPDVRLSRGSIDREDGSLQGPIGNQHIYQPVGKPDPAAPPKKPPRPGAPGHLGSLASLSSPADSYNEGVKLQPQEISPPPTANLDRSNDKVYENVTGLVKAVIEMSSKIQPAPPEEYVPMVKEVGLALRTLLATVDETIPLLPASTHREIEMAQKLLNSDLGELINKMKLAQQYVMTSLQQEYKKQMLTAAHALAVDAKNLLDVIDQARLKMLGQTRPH
The compound `O=[N+]([O-])c1ccc(C[n+]2ccc3ccc(O)cc3c2)o1` had a composite z-score of 0.326.
As to `O=C1O[C@@H](c2ccccc2)[C@@H](c2ccccc2)N2[C@@H](c3ccccc3OCCO)[C@]3(C(=O)Nc4ccc(C#CC5=CCCCC5)cc43)[C@@H](C(=O)O)[C@H]12`, the composite z-score was 0.705.
Regarding `CCC#CCN(Cc1ccccc1Br)[C@H](/C=C/c1ccccc1)[C@@H](O)Cc1ccccc1`, the composite z-score was -0.0168.
Take `COCCOC(=O)N1C(=O)[C@@]2(c3cc(C#CC4(O)CCCCCC4)ccc31)[C@H](C(=O)N1CCCCCCC1)[C@H]1C(=O)O[C@H](c3ccccc3)[C@H](c3ccccc3)N1[C@@H]2c1ccc(O)cc1`: the composite z-score is 0.646.
`C[N+](C)(C)CCCCNC(=O)[C@@H]1C[C@@H]2C(=O)N3CCC[C@H]3C(=O)N2[C@@H]1c1cccc(OCCO)c1` gave a composite z-score of 0.275.
As for `C=CCN1C(=O)[C@]2(O[C@H](CCn3cc(CCO)nn3)[C@@H]([Si](C)(C)c3ccc(OC)cc3)[C@@H]2C)c2cc(NC(=O)c3ccc(OC)cc3)ccc21`, the composite z-score was found to be 0.611.
For the compound `CO[C@H]1COC(=O)[C@@H](Cc2ccccc2)NC(=O)[C@@H](C)COC(=O)CC=C[C@@H]1C`, the composite z-score was -0.112.
In turn, `O=C1C2C=CC(C(O)c3ccccc3)N(n3cnnc3)C2C(=O)N1Cc1ccccc1` (stereo not given) registered a composite z-score of 0.321.
The same measure, in the same setting: to `C=C(COC)/C(=C/C[C@@H](OC(=O)c1ccncc1)c1ccc(OCCO)cc1)c1cc(C(=O)OC)ccc1OC` belongs 1.21.
Turning to `O=C1C[C@@](C(=O)NCCN2CCOCC2)(c2ccc([N+](=O)[O-])cc2)[C@@H](c2ccc(CO)cc2)N1C1CCCCC1`, the composite z-score is -0.442.
Still for that read-out and setting: to `COc1ccc(NN2C(C(O)c3cc(OC)c(OC)c(OC)c3)C=CC3C(=O)N(C4CCCCC4)C(=O)C32)cc1` (stereo not given) belongs 1.06.
As for `C=C(C)[C@@H]1CC=C(C(O)C2C=CC3C(=O)NC(=O)C3N2Nc2ccccn2)CC1` (stereo not given in full), the composite z-score was -0.167.
Consider `O=C1OCCC/C=C\[C@H]2OC34C=CCN(CCN5CCOCC5)C(=O)[C@H]3N(CCCCCO)C(=O)[C@@H]4C12` (stereo not given in full), for which the composite z-score is -1.29.
`NC(=O)NCC#Cc1ccc2c(c1)[C@]1(C(=O)N2)[C@H](C(N)=O)[C@H]2C(=O)O[C@H](c3ccccc3)[C@H](c3ccccc3)N2[C@@H]1c1ccccc1OCCO`: the composite z-score was -0.0788.
For the compound `COc1ccc([Si](C)(C)[C@H]2[C@H](CCO)O[C@@]3(C(=O)N(Cc4ccccc4)c4ccc(N5C(=O)c6cccc7cccc5c67)cc43)[C@@H]2C)cc1`, the composite z-score is 0.209.
`CN(C)c1ccc(C(O)C2C=CC3C(=O)NC(=O)C3N2Nc2ccc(Cl)cc2Cl)cc1` (stereo not given): the composite z-score worked out at 0.155.
For the compound `COC(=O)C(CC#Cc1ccc2c(c1)[C@]1(C(=O)N2)[C@H](C(=O)N2CCCCCCC2)[C@H]2C(=O)O[C@H](c3ccccc3)[C@H](c3ccccc3)N2[C@@H]1c1ccc(O)cc1)C(=O)OC`, the composite z-score is -0.222.
`C=CCNC(=O)[C@@H]1[C@H]2C(=O)O[C@H](c3ccccc3)[C@H](c3ccccc3)N2[C@H](c2ccc(OCCO)cc2)[C@@]12C(=O)N(C(=O)OCCOC)c1ccc(C#CC3(O)CCCCCC3)cc12`: the composite z-score turned out to be 0.262.
Regarding `CC(C)[Si]1(C(C)C)O[C@@H](c2ccccc2)c2cc(C3CC3)nc(-c3ccc(Oc4ccccc4)cc3)c21`, the composite z-score was -0.323.
`[N-]=[N+]=NCc1ccccc1C[C@]1(C(=O)N2CCCCC2)N=C(c2ccc(OCCCO)cc2)O[C@H]1c1ccccc1CN=[N+]=[N-]`: the composite z-score turned out to be 0.652.
Same read-out and setting: to `Cc1ccc(N2C(=O)c3ccccc3[C@@H](C(=O)NCC(F)(F)F)[C@@H]2c2ccc(CO)cc2)nc1` belongs -0.589; to `CC(C)N1CC=CC23O[C@@H]4/C=C\CCCOC(=O)C4[C@H]2C(=O)N(CCO)[C@@H]3C1=O` (stereo not given in full), 0.339; to `O=C(NCC(F)(F)F)[C@@H]1c2ccccc2C(=O)N(Cc2ccccc2Cl)[C@H]1c1ccc(CO)cc1`, -0.844.
Consider `C=CCNC(=O)[C@H]1[C@@H]2C(=O)O[C@@H](c3ccccc3)[C@@H](c3ccccc3)N2[C@@H](c2ccccc2OCCO)[C@]12C(=O)N(C(=O)OCCOC)c1ccc(C#CCC(C(=O)OC)C(=O)OC)cc12`, for which the composite z-score was found to be 0.751.
For `C[C@@H]1C=CCC(=O)OC[C@H]2O[C@@H](C=C[C@@H]2O)[C@H](C)C=CCC(=O)OC[C@H]2O[C@H]1C=C[C@@H]2O`, the composite z-score was -0.095.
Still for that read-out and setting: under `Cc1ccc(S[C@]2(C(=O)NCCN3CCOCC3)CC(=O)N(C3Cc4ccccc4C3)[C@@H]2c2ccc(CO)cc2I)cc1` stands 0.355.
As to `CC(C)CNC(=O)[C@@]1(C)c2ccccc2C(=O)N(Cc2ccc(OC(F)(F)F)cc2)[C@H]1c1ccc(CO)cc1`, the composite z-score was -0.0752.
Take `CO[C@H]1COC(=O)CC=C[C@@H](C)COC(=O)[C@@H](C)NC(=O)CC=C[C@@H]1C`: the composite z-score was -1.02.
For the compound `C=C[C@H](OC)[C@@H](OC(=O)Nc1ccc(SC)cc1)c1ccc(O)c(F)c1`, the composite z-score is -0.264.
In turn, `[N-]=[N+]=NCc1ccccc1C[C@@]1(C(=O)N2CCOCC2)N=C(c2ccc(OCCCO)cc2)O[C@@H]1c1ccccc1N=[N+]=[N-]` returned a composite z-score of 0.662.
`[N-]=[N+]=NCc1ccccc1C[C@@]1(C(=O)O)N=C(c2ccc(OCCCO)cc2)O[C@@H]1c1ccccc1N=[N+]=[N-]` registered a composite z-score of 0.581.
Consider `CSCC[C@@H]1NC(=O)CC=C[C@@H](C)COC(=O)[C@H](CCSC)NC(=O)CC=C[C@@H](C)COC1=O`, for which the composite z-score was -0.388.
On the same count and under the same terms, to `C=C(COC)/C(=C/C[C@@H](OC(C)=O)c1cccc(OCCO)c1)c1cc(C(=O)OC)ccc1OC` belongs -0.453.
For the compound `CCOC(=O)C[C@H]1[C@H](OC(=O)c2cc3ccccc3oc2=O)[C@@H](NC(=O)C2CCCCC2)c2cc(OCCCO)ccc2N1C(=O)c1ccc2ccccc2n1`, the composite z-score was determined as 2.65.
The same measure, in the same setting: to `C=C(COC)C(=O)CC[C@H](OC(=O)c1ccccc1-c1ccccc1C(=O)O)c1cccc(OCCO)c1` belongs 0.403; to `C=CC[C@]1(C(=O)OC)N=C(c2ccc(OCCCO)cc2)O[C@H]1c1ccccc1CN=[N+]=[N-]`, 0.5.
